# PubChem BioAssay (NCATS)
# Results filed as inconclusive are left out. A call without a number means that no potency is given here. The source made the active and inactive calls. The call rests on the fitted dose curve; in most records, active means well fitted cell-killing curve with a large enough effect; inconclusive means small, poorly fitted or top-dose-only effect, or effect the other way; inactive means no such curve, though single readings can be large or run the other way.
# Assay: Viability qHTS for spleen associated tyrosine kinase inhibitor (SYKi) naive MV4-11 cells (AID 1963823); further: nearly all actives have a fitted effect of over 40% in size
# Details: MV4-11 AML viability, CellTiter-Glo luminescence, 72 h; series mostly up to 45 µM
# Procedure, shortened: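 Cells: MV4-11, SYK inhibitor naive, 500 per well. Treatment: library compounds, 72 hr, 37 C, 5% CO2. Read-out: CellTiter-Glo luminescence after 10 min RT.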
# Potency means the concentration at half of the fitted maximal effect.
row,SMILES,Potency
1,CC[C@H](CO)Nc1nc(Nc2cccc(-c3ccccn3)c2)c2ncn(C(C)C)c2n1,2.59 µM (active)
2,CC(=O)c1cc2c(cc1O)OC(C)(C)C=C2,inactive
3,C/C(=C/CO)CC[C@H]1[C@]2(C)C[C@H](O)CC(C)(C)[C@H]2CC[C@]1(C)O,inactive
4,C=C1C(=O)O[C@@H]2C3C(=C(C)[C@@H](O)[C@@H](OC(=O)/C(=C/C)COC(C)=O)[C@@H]12)C(=O)[C@H]1O[C@@]31C (stereo partly drawn),2.82 µM (active)
5,Fc1ccccc1CNCc1ccc(-c2ccnc3[nH]ccc23)cc1,5.17 µM (active)
6,CC(=O)O[C@]1(C(C)=O)CC[C@H]2[C@@H]3CCC4=CC(=O)CCC4=C3[C@@H](c3ccc(N(C)C)cc3)C[C@@]21C,25.9 µM (active)
7,CC(O)CCC1C(CO[C@@H]2O[C@H](CO)[C@@H](O)[C@H](O)[C@H]2O)CC(O)CC1(C)C (stereo partly drawn),inactive
8,COc1cc(C2Oc3c(OC)cc(/C=C/C(=O)OC4CC(O)(C(=O)O)CC(O)C4O)cc3C2CO)ccc1O (stereo not drawn),inactive
9,O=C(O)/C=C/c1ccc(O)c(O[C@@H]2O[C@H](CO)[C@@H](O)[C@H](O)[C@H]2O)c1,inactive
10,C=C1C[C@H](O)[C@@H](O)[C@@]2(C)C1[C@@H](O)[C@H]1OC(=O)C3[C@@H](C)[C@@H](O)[C@H](O)C2[C@]31C (stereo partly drawn),inactive
11,O=C(OC1C=C(CO)C2C(OC3OC(CO)C(O)C(O)C3O)OC=CC12)c1ccc(O)cc1 (stereo not drawn),inactive
12,CC(C)NC[C@H](O)COc1ccc(CCOCC2CC2)cc1,inactive
13,CCC/C=C/C=C/C1CC(O)C(O)C(=O)C1CO (stereo not drawn),inactive

# Assay: Viability qHTS for spleen associated tyrosine kinase inhibitor (SYKi) drug resistant MV4-11 cells (AID 1963824); further: nearly all actives have a fitted effect of over 35% in size
# Details: SYKi-resistant MV4-11 viability, CellTiter-Glo, 72 h; series mostly up to 45 µM
# Procedure, shortened: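 SYK-inhibitor-resistant MV4-11 AML cells were seeded at 500 per well onto compound and cultured 72 hours (37 °C, 5% CO2). CellTiter-Glo was then added, and after 10 min at room temperature, luminescence gave viability.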
SMILES,Potency,"viability, % of control"
COc1cc(C(CO)C(OC2OC(CO)C(O)C(O)C2O)c2ccc(O)c(OC)c2)ccc1O (stereo not drawn),inactive,–
CCC[C@@H](NC(=O)N1C(=O)C(CC)(CC)[C@@H]1Oc1ccc(C(=O)N2CCN(C)CC2)cc1)c1ccc2c(c1)OCO2,20.6 µM (active),–
CC1=CC2/C=C(\C)CCC(O)C(=O)C(O)CC(=O)C23C(=O)NC(CC(C)C)C3C1C (stereo not drawn),11.2 µM (active),–
CC(C)=CCC/C(C)=C/CO[C@@H]1O[C@H](CO[C@@H]2O[C@@H](CO)[C@H](O)[C@H]2O)[C@@H](O)[C@H](O)[C@H]1O,inactive,–
COc1cc(/C=C/C(=O)OC2CC(C)=C(C(=O)O)/C2=C/CO[C@@H]2O[C@H](CO)[C@@H](O)[C@H](O)[C@H]2O)ccc1O (stereo partly drawn),inactive,–
C=C1CC[C@@H]2[C@](C)(CO)[C@H](O)CC[C@@]2(C)[C@@H]1C/C=C1/C(=O)OCC1O (stereo partly drawn),3.26 µM (active),–
CNc1nc(-c2ccc3c(N)n[nH]c3c2)cc(N2C[C@@H](C(=O)NC3CCCCC3)CC[C@H]2C)n1,5.9 µM (active),–
NCC(=O)O,inactive,–
CC1(C)CCC2(C(=O)OC3OCC(O)C(O)C3O)CCC3(C)C(=CCC4C5(C)CC(O)C(OC6OC(COC7OCC(O)C(O)C7O)C(O)C(O)C6O)C(C)(C)C5CCC43C)C2C1 (stereo not drawn),–,78.5% [at 9.25 µM] (inactive)
COc1ccc(/C=C/C(=O)O[C@@H]2[C@@H](O)[C@@H](O)[C@H](O[C@H]3[C@@H]4C=CO[C@@H](O[C@@H]5O[C@H](CO)[C@@H](O)[C@H](O)[C@H]5O)[C@@H]4[C@@]4(CO)O[C@@H]34)O[C@H]2C)cc1,inactive,–
Cc1ncc(Cl)cc1NCc1ccc(C(=O)NC(CC2CCCC2)C(=O)NC2CC2)s1 (stereo not drawn),18.6 µM (active),–
CCc1ccc2nc(Nc3cc(Cc4ccccc4)nc(NC4CCC(O)CC4)n3)sc2c1 (stereo not drawn),6.61 µM (active),–
O=C(OCC1=CC(O)C2C=CO[C@@H](O[C@@H]3O[C@H](CO)[C@@H](O)[C@H](O)[C@H]3O)C12)c1ccccc1 (stereo partly drawn),inactive,–
CCc1c(CC(N)=O)c2cc(OCCCP(=O)(O)O)ccc2n1Cc1ccccc1,inactive,–
O=C(NC1CCN(CCCCC2(C(=O)NCC(F)(F)F)c3ccccc3-c3ccccc32)CC1)c1ccccc1-c1ccc(C(F)(F)F)cc1,2.59 µM (active),–
C[C@H](NC(c1cccc2[nH]c(=O)c(=O)[nH]c12)P(=O)(O)O)c1ccc(Br)cc1 (stereo partly drawn),14.6 µM (active),–
OC[C@H]1O[C@@H](Oc2ccccc2)[C@H](O)[C@@H](O)[C@@H]1O,inactive,–
CC1=CC(=O)CC(C)(CO)C1(O)/C=C/C(C)O[C@@H]1O[C@H](CO)[C@@H](O)[C@H](O)[C@H]1O (stereo partly drawn),inactive,–
C[C@@H]1Cc2c([nH]c3ccccc23)[C@@H](c2c(F)cc(/C=C/C(=O)O)cc2F)N1CC(C)(C)F,20.9 µM (active),–
O=C(/C=C/c1ccc(O)cc1)O[C@@H]1C[C@@](O)(C(=O)O)C[C@@H](O)[C@@H]1O,inactive,–

SMILES,Potency,"viability, % of control"
COc1cccc(-c2cn(-c3ccc(CCN4CCC(O)CC4)cc3)c3ncnc(N)c23)c1,2.31 µM (active),–
CO[C@H]1C=C2C(CC[C@H](O[C@@H]3O[C@H](CO)[C@@H](O)[C@@H](O)[C@H]3O)C2(C)C)[C@]2(C)CC[C@]3(C)C([C@H](C)C(O)C(C=C(C)C)O[C@@H]4O[C@H](CO)[C@@H](O)[C@@H](O)[C@H]4O)CC[C@@]3(C)C12 (stereo partly drawn),–,90.7% [at 9.25 µM] (inactive)
O=c1cc(NCCCN[C@@H]2CCOc3c(Br)cc(Br)cc32)[nH]c2ccsc12,7.31 µM (active),–
C[C@@H]1O[C@@H](O[C@H]2[C@H](O[C@H]3[C@H](O[C@H]4CC[C@@]5(C)C(CC[C@]6(C)C5CC=C5[C@@H]7CC(C)(C(=O)O)C[C@@H](O)[C@]7(C)CC[C@]56C)[C@@]4(C)CO)O[C@H](C(=O)O)[C@@H](O)[C@@H]3O)O[C@H](CO)[C@H](O)[C@@H]2O)[C@H](O)[C@H](O)[C@H]1O (stereo partly drawn),–,77.5% [at 9.25 µM] (inactive)
C=C1CCC2(OC1)OC1CC3C4CC=C5CC(O)CC(O[C@@H]6OC[C@@H](O)[C@H](O)[C@H]6O)C5(C)C4CCC3(C)C1(O)C2C (stereo partly drawn),inactive,–
C=C1C(=O)OC2/C=C(\COC(C)=O)CC/C=C(\C=O)CC(OC(=O)CC(C)C)C12 (stereo not drawn),1.12 µM (active),–
Cc1ccc([C@@H]2O[C@H](CO)[C@@H](O)[C@H](O)[C@H]2O)cc1Cc1ccc(-c2ccc(F)cc2)s1,16.6 µM (active),–
CC[C@H](CO)Nc1nc(Nc2cccc(-c3ccccn3)c2)c2ncn(C(C)C)c2n1,5.17 µM (active),–
CC(=O)c1cc2c(cc1O)OC(C)(C)C=C2,inactive,–
C/C(=C/CO)CC[C@H]1[C@]2(C)C[C@H](O)CC(C)(C)[C@H]2CC[C@]1(C)O,inactive,–
C=C1C(=O)O[C@@H]2C3C(=C(C)[C@@H](O)[C@@H](OC(=O)/C(=C/C)COC(C)=O)[C@@H]12)C(=O)[C@H]1O[C@@]31C (stereo partly drawn),3.55 µM (active),–
Fc1ccccc1CNCc1ccc(-c2ccnc3[nH]ccc23)cc1,9.2 µM (active),–
CC(=O)O[C@]1(C(C)=O)CC[C@H]2[C@@H]3CCC4=CC(=O)CCC4=C3[C@@H](c3ccc(N(C)C)cc3)C[C@@]21C,20.6 µM (active),–
CC(O)CCC1C(CO[C@@H]2O[C@H](CO)[C@@H](O)[C@H](O)[C@H]2O)CC(O)CC1(C)C (stereo partly drawn),inactive,–
COc1cc(C2Oc3c(OC)cc(/C=C/C(=O)OC4CC(O)(C(=O)O)CC(O)C4O)cc3C2CO)ccc1O (stereo not drawn),inactive,–
O=C(O)/C=C/c1ccc(O)c(O[C@@H]2O[C@H](CO)[C@@H](O)[C@H](O)[C@H]2O)c1,inactive,–
C=C1C[C@H](O)[C@@H](O)[C@@]2(C)C1[C@@H](O)[C@H]1OC(=O)C3[C@@H](C)[C@@H](O)[C@H](O)C2[C@]31C (stereo partly drawn),inactive,–
O=C(OC1C=C(CO)C2C(OC3OC(CO)C(O)C(O)C3O)OC=CC12)c1ccc(O)cc1 (stereo not drawn),inactive,–
CC(C)NC[C@H](O)COc1ccc(CCOCC2CC2)cc1,inactive,–
CCC/C=C/C=C/C1CC(O)C(O)C(=O)C1CO (stereo not drawn),inactive,–
